Sampled rows, rich in hits. Any-hit rate of the full collection: about 8%.
KB-3-1 cytotox: KB-3-1 parental cell cytotoxicity; KB-3-1 viability, CellTiter-Glo ATP luminescence, 72 h; AID 1347075; 400,000 tested, 1.4% active; Potency, µM (highest dose often 46.1 µM), most hits filed as cytotoxic; note: nearly all actives have a fitted effect of over 60% in size
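Using CellTiter-Glo luminescence, growth of non-resistant KB-3-1 adenocarcinoma cells is assessed 72 h after pin-tool compound addition at 37 °C. Normalized responses across the concentration series yield fitted curves.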
MCF10A rerep: inducers of DNA re-replication in MCF 10A breast cells; Potency, µM (titrated, usually from 46.1 µM), most hits filed as activators; AID 624296; MCF 10A DNA re-replication, Hoechst nuclear intensity, 48 h; 350,000 tested, 2.9% active; note: nearly all actives have a fitted effect of over 50% in size
HT1080-NT tox: kills 2HG-producing HT-1080-NT fibrosarcoma cells | Potency, µM (doses to about 46.1 µM), hits mostly cytotoxic | HT-1080-NT fibrosarcoma viability, CellTiter-Glo ATP luminescence, 48 h | 360,000 tested, 1.6% active | AID 686970;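 note: NT is the 2HG producing partner of a matched IDH1 knockdown line; nearly all actives have a fitted effect of over 55% in size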
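Read-out is CellTiter-Glo luminescence after 10 minutes at room temperature, following 48 hours' compound treatment of HT-1080-NT cells (750 cells/well, RPMI, 5% FBS, 37 degrees C).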
KB-V1 MDR tox: kills drug-selected multidrug resistant KB-V1 cells; KB-V1 MDR cells viability, CellTiter-Glo, 72 h; Potency, µM (series often up to 46.1 µM), usual class: cytotoxic; 400,000 tested, 3.4% active; AID 1347076; note: nearly all actives have a fitted effect of over 60% in size
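KB-V1 cells (P-gp-expressing MDR subline of KB-3-1) in phenol-red-free DMEM with 10% FBS were exposed to library compounds over a concentration series for 72 h at 37 degrees C. Viability read by CellTiter-Glo luminescence; concentration-effect curves fitted after normalization.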
SW480 rerep: induces DNA re-replication in SW480 colon adenocarcinoma cells; SW480 DNA re-replication, Hoechst DNA content imaging, 48 h; Potency, µM (titrated, usually from 46.1 µM), usual class: activators; 340,000 tested, 1.8% active; AID 624297; note: nearly all actives have a fitted effect of over 55% in size
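Readout is total intensity of Hoechst-stained nuclei, excited at 405 nm and collected at 500-530 nm. Compound treatment lasted 48 hr at 37 C in 5% CO2 before staining.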
HT1080 IDH1KD tx: HT-1080 IDH1 knockdown cell toxicity (counter line). HT-1080 IDH1 knockdown viability, ATP luminescence, 48 h. Potency, µM (series often up to 46.1 µM), hits mostly cytotoxic. 360,000 tested, 2% active
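Viability of IDH1-knockdown HT-1080 fibrosarcoma cells was assessed by CellTiter-Glo after 48 h at 37 °C with titrated compound; concentration-effect curves were classified by fit quality and response size.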
Hits are given with their value; n = inactive; u = inconclusive; x = no result shown. Calls come from the whole dose curve; as a rule, active = well fitted curve in the direction sought with a large enough effect; inconclusive = small, poorly fitted or top-dose-only effect, or another doubt; inactive = no such curve, though single readings can be large; an effect the other way counts as inactive or inconclusive.

SMILES | KB-3-1 cytotox | MCF10A rerep | HT1080-NT tox | KB-V1 MDR tox | SW480 rerep | HT1080 IDH1KD tx
CCOC(=O)c1ccc(NC(=O)Cn2cc(C(=O)C3CC3)c3ccccc32)cc1 | n | x | x | n | x | x
CCOc1ccc(NC(=O)Nc2cc(C(C)C)c(O)cc2C)cc1 | n | n | n | n | n | n
O=[N+]([O-])c1ccc(C2=NN(CCO)C(=Nc3ccc(OC(F)(F)F)cc3)SC2)cc1 | n | n | u | n | u | 15µM
CCN1C(=O)/C(=C\C=C\c2ccccc2[N+](=O)[O-])SC1=S | u | 4.11µM | n | u | u | n
CC(NC(=O)CN(C)CC(=O)Nc1cccc(F)c1)c1ccccc1 (centres undefined) | n | n | n | 18µM | n | n
CC(=O)c1ccc(S(=O)(=O)N2CCn3cccc3C2c2ccccc2F)cc1 (centres undefined) | n | x | x | n | x | x
Cc1ccc(C(=O)COC(=O)CCC(=O)Nc2ccc(Oc3cc(C)ccc3C(C)C)cc2)cc1 | n | x | x | n | x | x
COc1ccc(CN(CCCN2CCOCC2)C(=O)Nc2ccccc2)cc1OC | n | n | n | 7.3µM | n | n
Cc1cc(C)c2sc(N(CCN(C)C)C(=O)c3c(F)cccc3F)nc2c1 | n | u | n | u | u | u
Cc1ccc(C)c(CN2C(=O)c3ccccc3S(=O)c3ccc(C(=O)N4CCN(c5cccc(Cl)c5)CC4)cc32)c1 (centres undefined) | n | x | x | n | x | x
O=C(Nc1cccc(Cl)c1)Nc1nnc(CSCCOc2ccc(Cl)cc2)s1 | u | 5.2µM | 16µM | n | u | 18µM
Cc1cc(F)ccc1NC(=O)C1CCCN(S(=O)(=O)c2ccc3c(c2)CCCC(=O)N3)C1 (centres undefined) | n | x | x | n | x | x
O=C(O)C1C(C(=O)O)C1(c1ccccc1)c1ccccc1 (centres undefined) | n | n | n | n | n | n
COC(=O)c1cn(C(=O)c2ccc(C)cc2C)c2ccccc12 | u | 4.6µM | u | n | 8.2µM | 6.5µM
CCOC(=O)c1cccc(NC(=O)c2cc(CN3CCOCC3)on2)c1 | n | x | x | n | x | x
O=C(CN1CCN(S(=O)(=O)c2ccc(Br)cc2)CC1)N/N=C/c1ccc(Cl)c([N+](=O)[O-])c1 | n | 16µM | u | n | n | u
Cc1[nH]n(-c2ccccc2)c(=O)c1C(=O)c1ccc([N+](=O)[O-])cc1 | n | n | n | u | n | n
Cn1nnnc1SCCCNCc1cccc(OCc2ccc(F)cc2)c1 | n | x | x | n | x | x
CCOC(=O)c1c(C)oc2ncnc(Nc3cc(C)cc(C)c3)c12 | n | x | x | n | x | x
O=C(N/N=C/c1c[nH]c2ccccc12)c1cc(-c2ccc(-c3ccccc3)cc2)n[nH]1 | u | 14.6µM | u | 16.4µM | u | 12.6µM
CC(C)C(=O)N1CCN(c2ccc(NC(=O)COc3ccccc3[N+](=O)[O-])cc2)CC1 | u | 21µM | u | 18µM | n | u
CO[C@H]1/C=C/O[C@@]2(C)Oc3c(C)c(O)c4c(O)c(c(/C=N\N5CCN(C6CCCC6)CC5)c(O)c4c3C2=O)NC(=O)/C(C)=C\C=C\[C@H](C)[C@H](O)[C@@H](C)[C@@H](O)[C@@H](C)[C@H](OC(C)=O)[C@@H]1C | x | n | x | x | u | x
CCn1c(=O)c2sccc2n2c(CCC(=O)Nc3ccc(C(C)C)cc3)nnc12 | n | x | x | n | x | x
CCCCc1cc(=O)oc2cc(OCc3cc(OC)c(OC)c(OC)c3)c(Cl)cc12 | n | 10µM | n | n | n | n
Cc1c(C)n2c(SCC(=O)Nc3cccc4ccccc34)nnc2[nH]c1=O | n | n | n | n | 23µM | n
SMILES | KB-3-1 cytotox | MCF10A rerep | HT1080-NT tox | KB-V1 MDR tox | SW480 rerep | HT1080 IDH1KD tx
COCCCn1[nH]c2c3c(ccc2c1=O)C(=O)c1ccccc1C3=O | u | u | u | 14.6µM | u | u
COc1ccc(C2c3[nH]c4ccccc4c3CCN2C(=O)c2ccc(=O)n(C)n2)c(F)c1 (centres undefined) | n | n | u | n | n | u
CCOc1cc(-c2c(C#N)c(N)nc3c2CCCC3C)ccc1O (centres undefined) | u | u | u | 18µM | u | u
O=S(=O)(Nc1cccnc1Cl)c1ccc(F)cc1 | n | n | n | n | n | n
CCOC(=O)c1cccc(NC(=O)CC(c2cc(OC)c(OC)c(OC)c2)N2Cc3ccccc3C2=O)c1 (centres undefined) | n | x | x | n | x | x
CC(C)C(=O)N(c1cc2sc(=O)oc2c2ccccc12)S(=O)(=O)c1cccs1 | n | u | 11µM | u | n | u
CC(=O)c1ccc(N2CCN(c3ncnc4c3cnn4-c3cc(Cl)ccc3C)CC2)cc1 | u | x | x | n | x | x
COc1ccc(/C=N/Nc2nc(Nc3ccccc3)nc(N3CCCC3)n2)cc1[N+](=O)[O-] | n | u | 15µM | u | 18µM | u
O=C(Nc1ccc(Oc2ccccc2)cc1)Nc1nnc(-c2ccncc2)s1 | u | x | x | n | x | x
Nc1c(C(=O)c2ccccc2)sc2c1c(=O)[nH]c(=O)n2-c1ccccc1 | n | n | n | 14.6µM | n | n
CCc1cc(-c2nnn(CCC3COCCO3)c2CC)ccc1-c1cn(CCc2c[nH]c3ccccc23)nn1 (centres undefined) | n | x | n | n | x | u
CCOC(=O)C1(Cc2cccc(OC)c2)CCN(Cc2cc(OC)ccc2OC)CC1 | n | u | n | n | 23µM | u
CCSc1nc2c(c(=O)[nH]c(=O)n2C)n1CC(O)COc1ccccc1C (centres undefined) | n | u | n | 18µM | n | n
COc1ccc(C(=O)C(CCC(CNC(C)(C)C)C(=O)c2ccc(OC)cc2)CNC(C)(C)C)cc1 (centres undefined) | u | 5.8µM | u | u | 2.9µM | 4.6µM
O=C(Nc1cc2c(cc1Br)OCCCO2)c1cccnc1 | n | n | n | n | n | n
CCc1ccccc1NC(=O)Cn1cccc1C1=NC(c2ccccc2)CO1 (centres undefined) | n | n | u | u | u | 16µM
Cc1ccc(Nc2nnc(-c3ccc(C)c(S(=O)(=O)N4CCN(C)CC4)c3)c3ccccc23)c(C)c1 | n | x | x | n | x | x
CC(C)NC(=O)Cc1csc2nc(-c3ccccc3)cn12 | n | x | x | n | x | x
CCCc1cc(=O)oc2c3c(c4c(c12)OC(C)(C)C=C4)OC(C)C(C)C3O (centres undefined) | u | 10µM | 5.8µM | u | n | 3.7µM
COc1cc(-c2cnc3c(NC=O)cc(-c4ccc(N5CCN(C)CC5)cc4)cn23)cc(OC)c1OC | u | x | n | u | x | u
C=CCN1C(=O)N(/C=C/C)c2cccc3cccc1c23 | n | 21µM | n | u | n | n
CC1=C(C(=O)OCC2CCCO2)C(c2ccccc2OC(C)C)C2=C(CC(c3ccco3)CC2=O)N1 (centres undefined) | n | n | n | n | u | n
COc1ccccc1OCC(=O)Nc1cc(Cl)ccc1N1CCCCC1 | n | u | n | 15µM | n | n
CCCOc1ccccc1NC(=O)/C=C/C(N)=O | n | 4.5µM | u | n | 13µM | 10µM

Assay outcomes from PubChem BioAssay.
